ASK1 primary = ASK1 kinase inhibitors, primary screen, biochemical, AlphaScreen; Mitogen-activated protein kinase kinase kinase 5 (Homo sapiens), Q99683; AlphaScreen MKK6 phosphorylation by ASK1, luminescence; inhibition, % at 7.44 µM; 22,000 tested, 0.99% active; in the data active = inhibition above about 35%
ULK1 primary = ULK1 kinase inhibitors, primary screen, biochemical, AlphaScreen; AlphaScreen Atg13 phosphorylation by ULK1, luminescence; AID 1259251, 2017; inhibition, % at 5.96 µM; 30,000 tested, 1.9% active; in the data active = inhibition above about 43%
Target sequence (O75385 whole entry, looked up): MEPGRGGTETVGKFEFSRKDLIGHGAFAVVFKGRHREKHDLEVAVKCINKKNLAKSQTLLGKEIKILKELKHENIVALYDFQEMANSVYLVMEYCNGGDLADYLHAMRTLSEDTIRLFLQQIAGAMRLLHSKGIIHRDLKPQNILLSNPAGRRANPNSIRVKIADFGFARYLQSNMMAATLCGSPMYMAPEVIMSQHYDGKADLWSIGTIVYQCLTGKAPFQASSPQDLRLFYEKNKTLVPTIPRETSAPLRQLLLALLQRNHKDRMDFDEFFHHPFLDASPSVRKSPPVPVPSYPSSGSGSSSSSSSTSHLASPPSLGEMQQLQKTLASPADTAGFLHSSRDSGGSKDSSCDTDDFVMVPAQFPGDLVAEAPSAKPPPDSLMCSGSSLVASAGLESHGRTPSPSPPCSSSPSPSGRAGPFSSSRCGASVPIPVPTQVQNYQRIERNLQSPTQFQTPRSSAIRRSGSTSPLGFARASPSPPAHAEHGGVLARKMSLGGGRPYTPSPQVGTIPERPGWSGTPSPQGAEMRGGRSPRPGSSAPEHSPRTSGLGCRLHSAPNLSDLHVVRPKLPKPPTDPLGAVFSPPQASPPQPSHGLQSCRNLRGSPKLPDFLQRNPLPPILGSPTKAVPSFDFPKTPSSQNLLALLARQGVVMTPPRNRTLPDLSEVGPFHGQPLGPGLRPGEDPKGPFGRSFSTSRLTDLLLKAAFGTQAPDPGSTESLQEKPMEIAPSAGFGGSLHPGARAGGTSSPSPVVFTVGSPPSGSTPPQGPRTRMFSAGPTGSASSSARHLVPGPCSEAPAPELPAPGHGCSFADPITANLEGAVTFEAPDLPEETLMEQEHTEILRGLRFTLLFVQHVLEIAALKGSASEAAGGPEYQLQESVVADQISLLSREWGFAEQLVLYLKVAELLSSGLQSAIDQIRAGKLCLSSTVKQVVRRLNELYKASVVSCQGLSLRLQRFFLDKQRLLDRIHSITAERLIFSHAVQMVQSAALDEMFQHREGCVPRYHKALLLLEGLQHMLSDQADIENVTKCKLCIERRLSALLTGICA
Numbers stand for hits; – = inactive; · = not tested or not shown; ! = repeats disagree. A selection: hits, their analogues and other compounds. The true share with any hit is near 2.5%.

SMILES	ASK1 primary	ULK1 primary
Cc1ccc(-c2ncn(-c3ccc(Nc4nccc(-c5ccc(N)nc5)n4)cc3)n2)cn1	–	–
CCCNc1cc(N2CCOCC2)nc(N)n1	–	–
CCN(CC)C(=O)C1CCCN(c2cc(NCCN3CCOCC3)nc(N)n2)C1 (centres undefined)	–	–
O=C1NCCC(NCCNC(=O)C2COc3ccccc3O2)c2cc[nH]c21 (centres undefined)	–	–
CC(C)n1cnc2c(Nc3ccc4c(c3)OCO4)nc(Nc3ccc(-n4ccnc4)cc3)nc21	–	55
O=C(O)Cc1ccc(Nc2nccc(-c3ccccc3)n2)cc1	–	–
CNC(=O)c1ccccc1Nc1cc(NC(=O)C(C)(C)c2ccccc2)ncc1C(F)(F)F	–	–
COc1cccc(CNC(=O)Nc2ccc(-c3cn[nH]c3)cc2Cl)c1	–	–
OCC/C=C(\C=C\c1ccccc1)C(NCc1ccccc1)c1ccccc1 (centres undefined)	–	–
c1cncc(Nc2nc(Nc3ccc(N4CCOCC4)cc3)c3ncn(-c4ccsc4)c3n2)c1	–	49
NC(Cc1ccccc1)c1nc2ccc(-c3cccc4ncccc34)cc2[nH]1 (centres undefined)	–	–
O=C(Nc1ccc(N2CCOCC2)cc1)c1cc(N2CCc3ccccc3C2)nc2ccccc12	–	50
CCN(CC)CCC(=O)N1c2ccccc2Sc2ccc(C(F)(F)F)cc21	·	45
Cn1c(Nc2nc(Nc3ccc4c(c3)OCO4)c3ncn(CCN4CCCC4=O)c3n2)nc2ccccc21	–	–
O=C1NC(=O)/C(=C\c2cc(Br)cc(Cl)c2O)S1	·	44
CC(=O)c1cccc(-c2nc(NCc3cccnc3)c3[nH]cnc3n2)c1	–	54
CCN(CC)C(=O)C1CCCN(c2cc(C(=O)NCCN3CCOCC3)c3ccccc3n2)C1 (centres undefined)	–	–
Cn1nccc1Nc1cccc(C(=O)Nc2ccc(N3CCOCC3)cc2)n1	–	45
COc1ccc(-c2nc3ncnc(Nc4ccc(NC(C)=O)cc4)c3[nH]2)cn1	–	–
CC1CN(c2ncn(-c3ccc(Nc4ncc5ccc(-c6cnn(C)c6)c(Cl)c5n4)cc3)n2)CC(C)O1 (centres undefined)	–	53
COc1ccc(CCNc2nc(Nc3nc4ccccc4n3C)nc3c2ncn3C2CCCCC2)cc1	–	–
COc1cc(Nc2nc(Nc3ccc(-n4ccnc4)cc3)ncc2C)cc(OC)c1OC	–	60
COc1ccc(CCNc2nc(-c3ccc4[nH]ccc4c3)nc3c2ncn3Cc2ccc(C(F)(F)F)cc2)cc1	–	–
Cc1ncn(-c2ccc(Nc3ncc4cccc(-c5cccc(F)c5)c4n3)cc2)n1	–	–
COc1cc(C2SCC(C(=O)O)N2C(C)=O)cc(Br)c1O (centres undefined)	·	–
SMILES	ASK1 primary	ULK1 primary
c1cc(-c2ccc3cnc(Nc4ccc(-n5cnc(N6CCOCC6)n5)cc4)nc3c2)ccn1	–	–
CCCNc1nc(N2CCN(c3ccccn3)CC2)nc2c1ncn2C(C)C	–	–
CC(=O)Nc1ccc(Nc2nc(N3CCN(Cc4ccc5c(c4)OCO5)CC3)nc3c2ncn3-c2ccsc2)cc1	–	–
NC(=O)c1ccc(-c2ncc(C(=O)NCCCN3CCCC3=O)s2)cc1	–	–
Cc1ncn(-c2ccc(Nc3ncc4cccc(Nc5ccccc5)c4n3)cc2)n1	–	–
O=C(NCc1cccc(C(F)(F)F)c1)c1ccc2nc(Nc3ccc(C(F)(F)F)cc3)sc2c1	–	–
Oc1cccc2[nH]ccc12	·	–
CNC(=O)c1ccccc1Nc1cc(Nc2ccc(N3CCN(C)CC3)cc2OC)ncc1C(F)(F)F	–	91
COc1ccc2c(c1)C[C@@H](C(=O)Nc1ccc(-c3cn[nH]c3)cc1O[C@@H]1CCN(C)C1)CO2	–	–
c1ccc(Nc2cc(Nc3ccncc3)ncn2)cc1	–	61
CC(C)n1c(N2CCc3ccccc3C2)nc2c(NCc3ccccc3)ncnc21	–	–
COc1cc(N2CCOCC2)ccc1Nc1cc(Nc2cccc3c2C(=O)N(C)C3)c(C(F)(F)F)cn1	–	–
CCN(CC)c1nc(NCc2nc3ccccc3[nH]2)nc(Nc2ccc3ncccc3c2)n1	–	–
CCN(CC)c1nc(NCCc2ccc(OC)cc2)nc(N2CCN(c3ccccn3)CC2)n1	–	–
c1cc(N2CCOCC2)ccc1Nc1nc(Nc2ccc(N3CCOCC3)cc2)c2ncn(C3CCCCC3)c2n1	–	53
O=C(NCc1ccccc1)c1ccccc1Nc1ccnc(Nc2ccc(N3CCOCC3)cc2)c1	–	–
Cc1nn(C)c(C)c1-c1nc2c(NCc3cccnc3)ncnc2n1C(C)C	–	–
COc1cc(Nc2nc(Nc3ccc(N4CCOCC4)cc3)ncc2C)cc(OC)c1OC	–	45
CC(C)n1cnc2c(Nc3ccccc3)nc(Nc3ccc4ncccc4c3)nc21	–	52
Cc1noc(C)c1-c1nc(Nc2ccc(N3CCOCC3)cc2)c2ncn(C3CCCCC3)c2n1	–	50
COc1cc(Nc2nc(NCCOc3ccccc3)c3[nH]cnc3n2)cc(OC)c1OC	–	78
Cn1cc(-c2cccc3cnc(Nc4ccc(-n5cnc(N6CCOCC6)n5)cc4)nc23)cn1	–	–
CC(C)n1cnc2c(Nc3ccccc3)nc(Nc3ccncc3)nc21	–	46
CC(=O)Nc1ccc(/C=C2/SC(=O)NC2=O)cc1	·	–
CCCNc1nc(N(CC)CC)nc(N2CCCC2CO)n1 (centres undefined)	–	–
SMILES	ASK1 primary	ULK1 primary
O=C1CCCN1CCCNc1nc(Nc2ccccc2)c2[nH]cnc2n1	–	–
c1cc(Nc2nc(NC3CC3)c3ncn(C4CCCCC4)c3n2)ncn1	–	44
CCN(CC)C(=O)C1CCCN(c2cc(C(=O)Nc3cc(OC)c(OC)c(OC)c3)ccn2)C1 (centres undefined)	–	–
COc1cc2nc(NCCN3CCOCC3)nc(Nc3cc(OC)c(OC)c(OC)c3)c2cc1OC	–	–
N#Cc1cc(-c2ccnc(Nc3ccc(-c4nn[nH]n4)cc3)n2)ccc1N1CCC(O)CC1	–	75
c1ccc(CN2CCC(Nc3cc(Nc4ccc(N5CCOCC5)cc4)ncn3)CC2)cc1	–	–
Cc1ccc(Nc2nc(C(=O)N3CCN(C)CC3)cs2)cc1	·	–
FC(F)(F)c1ccc(Nc2nc(NCc3cccc(C(F)(F)F)c3)c3[nH]cnc3n2)cc1	–	–
Cc1[nH]ncc1-c1ccc2cnc(Nc3ccc(-n4cnc(N5CCOCC5)n4)cc3)nc2c1	–	76
c1ccc(CNc2nc(Nc3ccc(N4CCOCC4)cc3)nc3nc[nH]c23)cc1	–	–
c1ccc(Nc2nc(Nc3ccc(N4CCOCC4)cc3)nc3c2ncn3-c2ccsc2)cc1	–	–
CCCNC(=O)c1csc(Nc2ccc(N3CCOCC3)cc2)n1	–	–
Cc1cccc(C(=O)Nc2cccc(-n3c(C)nc4ncccc4c3=O)c2)c1	·	–
c1cc(Nc2nc3ncnc(NC4CC4)c3[nH]2)ncn1	–	–
Oc1c(Cl)cc(Cl)cc1Sc1cc(Cl)cc(Cl)c1O	·	84
NC(=O)c1ccccc1Nc1cc(Oc2ccc(N3CCNCC3)cc2)ncc1C(F)(F)F	–	60
Cc1ncn(-c2ccc(Nc3ncc4cccc(-c5ncco5)c4n3)cc2)n1	–	72
c1cc(-n2cnc3c(Nc4ccc5c(c4)OCO5)nc(NCCN4CCOCC4)nc32)cs1	–	–
COc1cc(N2CCOCC2)ccc1Nc1ncc(Cl)c(Nc2ccccc2C(=O)NC2CC2)n1	–	–
O=C(NCc1ccccc1)C1(c2ccc([N+](=O)[O-])cc2)CCCC1	·	–
N#Cc1cc(-c2ccnc(Nc3ccc(CN4CCCCC4)cc3)n2)cc(N2CCOCC2)c1	–	71
Nc1nc(NCCOc2ccccc2)cc(Nc2ncccn2)n1	–	–
O=C(O)c1cc(O)ccc1O	·	–

Bioassay records deposited in PubChem BioAssay by The Scripps Research Institute Molecular Screening Center.
